Vaccinia Venus: qHTS for Stage-Specific Inhibitors of Vaccinia Orthopoxvirus: Venus Reporter Primary qHTS; Vaccinia virus Venus reporter expression, fluorescence; Potency, µM (series often up to 36.5 µM), usual class: inhibitors; 0.46% of 330,000 active; AID 720580, 2013; calls by dose curve; tested in A549 cells; also: nearly all actives have a fitted effect of over 30% in size
Tb PYK inh: qHTS of Trypanosoma Brucei Inhibitors; Potency, µM (top dose mostly 76.8 µM), hits mostly inhibitors; TbPYK enzyme, Kinase-Glo Plus ATP luminescence, 45 min; AID 624173, 2012; pyruvate kinase (Trypanosoma brucei), Q57TT1; 0.12% of 410,000 active; also: nearly all actives have a fitted effect of over 50% in size
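Activity of T. brucei pyruvate kinase was followed by Kinase-Glo Plus luminescence after the enzyme reacted 45 min at room temperature with 130 uM ADP (final) and substrate. Test compounds were added before ADP at multiple concentrations.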
LmPK inhibitor: qHTS Assay for Inhibitors of Leishmania Mexicana Pyruvate Kinase (LmPK) | Q27686 | purified LmPK, Kinase-Glo ATP luminescence, 1 h | Potency, µM (doses to about 57.5 µM), most hits filed as inhibitors | 0.37% of 290,000 active | AID 1721, 2009
Target sequence (Q27686 whole entry, looked up): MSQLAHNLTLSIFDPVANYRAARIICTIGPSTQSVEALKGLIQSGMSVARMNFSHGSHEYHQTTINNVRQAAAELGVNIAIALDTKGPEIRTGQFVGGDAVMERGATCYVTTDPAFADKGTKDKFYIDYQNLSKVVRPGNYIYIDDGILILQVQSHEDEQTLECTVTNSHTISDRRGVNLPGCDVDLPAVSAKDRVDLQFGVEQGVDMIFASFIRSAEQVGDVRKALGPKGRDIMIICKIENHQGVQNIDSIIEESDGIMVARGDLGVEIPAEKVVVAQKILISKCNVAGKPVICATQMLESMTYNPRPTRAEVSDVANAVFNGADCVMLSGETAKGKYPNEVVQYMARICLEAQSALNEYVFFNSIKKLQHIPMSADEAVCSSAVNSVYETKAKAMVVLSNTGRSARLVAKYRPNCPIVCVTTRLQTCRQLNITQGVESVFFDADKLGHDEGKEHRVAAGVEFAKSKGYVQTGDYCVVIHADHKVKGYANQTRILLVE
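Pyruvate kinase activity monitored as ATP production (luciferase luminescence). Conditions: 0.1 nM enzyme, 0.5 mM PEP, 0.1 mM ADP, 1 h, RT; normalized against uninhibited and no-enzyme wells.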
Vaccinia mCherry: qHTS for Stage-Specific Inhibitors of Vaccinia Orthopoxvirus: mCherry Reporter Primary qHTS; Vaccinia virus mCherry reporter infection, fluorescence; Potency, µM (highest dose often 36.5 µM), hits mostly inhibitors; 0.63% of 310,000 active; calls by dose curve; tested in A549 cells; also: nearly all actives have a fitted effect of over 35% in size
HCMV inh: qHTS Assay for inhibitors of the human cytomegalovirus (HCMV); HFF cells, HCMV-luciferase reporter, 72 h; active compounds read low; activity change, negative = inhibition, % at 57.5 µM; 4.5% of 410,000 active; AID 1259415, 2018; in the data active = activity change below about -60%; inconclusive = no clear call, values can overlap the other calls; inactive = above about -39%
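Two compound doses tested in HFFs infected with HCMV-luciferase, MOI 1 PFU/cell, 72 h at 37C. Lysate luminescence read with OneGlo; data normalized against buffer-only and 10uM Salinomycin inhibitor controls.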
Hits are given with their value; 0 = inactive; ? = inconclusive; - = no result given; + = active, no number; ! = not confirmed by another sample; [ ] = remark or other dose. Sampled rows, rich in hits. Any-hit rate of the full collection: about 5%. Unless noted, calls follow the shape of the dose curve; as a rule, active = well fitted curve in the direction sought with a large enough effect; inconclusive = small, poorly fitted or top-dose-only effect, or another doubt; inactive = no such curve, though single readings can be large; an effect the other way counts as inactive or inconclusive.

SMILES	Vaccinia Venus	Tb PYK inh	LmPK inhibitor	Vaccinia mCherry	HCMV inh
COc1ccc(N2CCN(C(=O)COC(=O)c3cc(S(=O)(=O)N(C)C)ccc3N3CCCC3)CC2)cc1	0	0	-	0	0
NCCCn1c(C(=O)c2ccc(Cl)cc2)c2ccc([N+](=O)[O-])cc2[n+]1[O-]	?	0	-	7.08µM	0
CCc1ccc(OCC2c3cc(OC)c(OC)cc3CCN2C(=O)Cc2ccc(OC)c(OC)c2)cc1 (stereo unspecified)	?	0	-	35µM	0
O=S(=O)(/C(=C/c1ccc(C(F)(F)F)cc1)c1nc2ccccc2[nH]1)c1ccccc1	10µM	0	0	10µM	-104
COc1ccc(C(=O)N2c3ccccc3C(C)(c3ccc(Cl)cc3)CC2(C)C)cc1 (stereo unspecified)	0	0	-	0	-93.2
COc1ccc(C(O)(CCC(C)C)C(CN2CCOCC2)c2ccc(Cl)cc2)cc1 (stereo unspecified)	0	0	0	0	?
COc1ccc(-n2cc(-c3ccccc3)[n+]3c2CCCCC3)cc1	0	0	0	0	-89.7
CN(CC(=O)NC(=O)NCc1ccccc1)Cc1cccc(Cl)c1Cl	?	0	0	14µM	0
Cc1nc2ncnn2c(N2CCCC(C(=O)Nc3ccccc3Br)C2)c1C (stereo unspecified)	0	0	0	0	-64
CCCOc1ccc(C(=O)Nc2cccc(NC(=O)c3ccc(Cl)cc3Cl)c2)cc1	?	0	-	?	-91
Cc1ccc(C)c(N2CCN(C(=O)c3ccc(N4CCOCC4)c([N+](=O)[O-])c3)CC2)c1	0	0	0	?	0
CCCc1nnc(SCC(=O)N2CCCC2)n1CC1CCCO1 (stereo unspecified)	0	0	0	0	0
O=C(O)CN1C(=O)C(=O)N(Cc2ccccc2F)C1=O	0	0	0	0	0
COc1ccc(NC(=O)c2nc[nH]c2C(=O)N2CCN(c3ccccc3)CC2)cc1	0	0	0	0	-72
CCCCC1(C)OC(=O)C(=Cc2ccc(SC)cc2)C(=O)O1 (stereo unspecified)	0	0	0	0	0
COc1ccc(-c2nc3ccc(C)cn3c2Nc2ccc3c(c2)OCO3)cc1	0	0	-	0	-106
COc1cccc2cc(C(=O)NCc3ccco3)c(=O)oc12	0	0	0	0	?
CCCCNC(=O)C1C(c2ccc(C(F)(F)F)cc2)=Nc2ccccc2N1C(=O)c1ccc2nc(C)[nH]c2c1 (stereo unspecified)	?	-	-	?	-86.4
CCCCCCC(C)n1[nH]c(=O)c2c(C)cc(=O)[nH]c21 (stereo unspecified)	0	0	0	0	-70
COC(=O)c1ccc(NC(=O)C(C)Sc2nc(=O)cc(N)n2CCc2ccccc2)cc1 (stereo unspecified)	0	0	-	0	0
CCOC(=O)C(NC(=O)Nc1ccc(Cl)cn1)(Oc1ccc(F)cc1)C(F)(F)F (stereo unspecified)	0	0	0	0	0
CCn1c(N2CCC(Cc3ccccc3)CC2)nc2c1c(=O)[nH]c(=O)n2C	0	0	0	?	0
COc1ccc(S(=O)(=O)N2CCN(C(=O)c3c(C)nn(-c4ccccc4)c3Cl)CC2)cc1	0	0	0	-	0
COc1ccc(-c2ccc3[nH]c4c(c3c2)CCN2C(=O)[C@@H]([C@H](C)O)[C@@H](N(C)C(=O)Nc3ccc(F)cc3)C[C@@H]42)cc1	?	0	-	?	-99.8
COc1cccc(NC(=O)CCc2nnc3n(Cc4ccccc4Cl)c(=O)c4ccccc4n23)c1	0	0	-	0	0
SMILES	Vaccinia Venus	Tb PYK inh	LmPK inhibitor	Vaccinia mCherry	HCMV inh
Cc1cccc(-n2nc(C)c(C(=O)N3CCN(c4ccccc4)CC3)c2-n2cccc2)c1	?	0[15.4 µM]	-	?	+
CCn1c(=O)c(-c2ccccc2)c(O)c2ccccc21	-	0	0	-	0
c1ccc2nc(OCCN3CC3)ccc2c1	?	0	0	?	-64
COc1ccccc1OCc1nn[nH]n1	0	0	0	0	0
CCc1cc(-c2[nH]ncc2-c2ccc3c(c2)OCO3)c(O)cc1O	?	0	0	?	-98.6
COc1ccc(-c2noc(CN(C(=O)C(C)(C)C)C(C)C)n2)cc1	0	0	0	0	0
Cc1ccc(S(=O)(=O)Nc2cccnc2)cc1	-	0	0	-	0
COc1cccc(C(=O)Nc2ccc(NC(=O)C3CC3)nc2)c1	0	0	0	0	0
CCCCCCc1cc2cc(-c3nnc(-c4ccc(C)cc4)o3)c(=O)oc2cc1O	?	0	-	?	0
C/C(Cl)=C\Cn1c(O)c(N=NC(N)=S)c2ccccc21	?	0	0	0.316µM	0
CCc1ccccc1Nc1nc(N)nc(COC(=O)c2cccn2C)n1	-	0	0	-	-65
COc1cc(CC(=O)Nc2ccc(Cl)c(C(F)(F)F)c2)cc(OC)c1OC	0	0	0	0	0
COC(=O)c1ccc(N2CCN(C)CC2)c(NC(=O)c2sc3ccccc3c2Cl)c1	0	0	-	0	-98
CCN(CC)S(=O)(=O)c1ccc(-c2nnc(SCC(=O)N3c4ccccc4CC3C)o2)cc1 (stereo unspecified)	?	0	0	0.63µM	0
c1ccc(C(c2cccs2)c2c[nH]c3ccccc23)cc1 (stereo unspecified)	0	0	-	0	-66
COc1ccc(C2=Nc3ccccc3NC(=O)C2N(C(=O)c2ccnc3ccccc23)c2ccccc2)cc1 (stereo unspecified)	0	0	-	0	-81.6
N#CC1CC(c2ccccc2)=NN1c1ccccc1[N+](=O)[O-] (stereo unspecified)	0	0	0	0	-64
COc1cccc(-n2nc(C#N)c(Cl)cc2=O)c1	18µM	0	0	?	-96
CCCCCCc1cc2cc(/C(N)=N/NC(=O)c3ccncc3)c(=O)oc2cc1O	0	0	-	0	0
CCN(CC)CCNc1ccc(CO)c2sc3ccccc3c(=O)c12	?	0	0	0	-96
CCCOc1ccc(/C=C/C(=O)Nc2ccc([N+](=O)[O-])cc2)cc1	0	0	0	0	-69.6
CCOc1cc(C(=O)Nc2cc(C)ccc2C)ccc1OCC(=O)N1CCCCC1	0	0	0	0	-71
CCCCn1c(N)c(N(C(=O)CSc2nnnn2-c2ccccc2)C2CCCC2)c(=O)[nH]c1=O	-	0	-	-	0
CC[N+](CC)(CC)c1ccc(/C=C/c2ccnc3ccccc23)cc1	0	-	-	0	-
O=[N+]([O-])c1ccc(S(=O)(=O)N2CCN(c3ccnc4cc(Cl)ccc34)CC2)cc1	0	0	0	?	0
CCOC(=O)C1CCN(C(=O)COc2ccc(S(=O)(=O)N3CCOCC3)cc2)CC1	0	0	0	0	0
FC(F)(F)c1cccc(NC(=S)NC2CCCC2)c1	0	0	0	0	-64.1
O=C(CSCC(=O)Nc1ccccc1)N/N=C/c1c(O)ccc2ccccc12	-	0	0	-	-104

Assay outcomes: PubChem BioAssay, National Center for Advancing Translational Sciences (NCATS)
